ROC1-CUL1 inh – human ROC1-CUL1 E3 ligase inhibition | in vitro K48 di-Ub FRET, acceptor:donor ratio, 45 min | inhibition, % at 10 µM | 140,000 compounds, 0.6% hits | AID 1347404; in the data active means inhibition above about 25%
Target sequence (P62877 whole entry, looked up): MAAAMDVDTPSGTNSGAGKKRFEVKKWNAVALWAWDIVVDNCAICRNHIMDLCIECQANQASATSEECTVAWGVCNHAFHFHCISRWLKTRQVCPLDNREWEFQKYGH
Target sequence (Q13616 whole entry, looked up): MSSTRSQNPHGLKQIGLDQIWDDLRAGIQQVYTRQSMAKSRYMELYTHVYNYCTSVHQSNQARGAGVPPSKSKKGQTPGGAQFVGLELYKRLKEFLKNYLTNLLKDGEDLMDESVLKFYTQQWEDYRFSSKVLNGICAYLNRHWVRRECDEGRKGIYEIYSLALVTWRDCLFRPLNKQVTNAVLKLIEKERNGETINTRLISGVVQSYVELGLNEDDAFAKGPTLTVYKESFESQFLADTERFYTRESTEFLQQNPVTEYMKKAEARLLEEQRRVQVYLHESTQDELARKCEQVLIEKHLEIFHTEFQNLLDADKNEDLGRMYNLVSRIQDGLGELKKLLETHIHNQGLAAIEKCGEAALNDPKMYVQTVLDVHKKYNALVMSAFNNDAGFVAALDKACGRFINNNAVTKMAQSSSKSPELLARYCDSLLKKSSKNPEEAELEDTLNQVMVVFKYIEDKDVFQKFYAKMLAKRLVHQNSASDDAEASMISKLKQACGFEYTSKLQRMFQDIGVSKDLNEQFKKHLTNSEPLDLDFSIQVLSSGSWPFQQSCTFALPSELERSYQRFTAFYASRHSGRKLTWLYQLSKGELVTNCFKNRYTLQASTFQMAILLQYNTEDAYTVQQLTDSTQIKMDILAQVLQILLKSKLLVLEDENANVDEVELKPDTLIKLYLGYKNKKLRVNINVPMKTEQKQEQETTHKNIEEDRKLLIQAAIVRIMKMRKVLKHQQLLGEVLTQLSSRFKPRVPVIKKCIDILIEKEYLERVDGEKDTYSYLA
An asterisk follows results filed as active. Shown is part of a subset that was picked to be rich in hits.

SMILES | ROC1-CUL1 inh
N#CC1C(=N)Oc2n[nH]c(-c3ccncc3)c2C1c1ccc(O)cc1 (configuration not stated) | -7
CCc1noc(C)c1C(=O)NC(C)c1ccc(C)cc1C (configuration not stated) | -2
CC(=O)Nc1ccc(CN2CCC(c3nc(-c4ccncc4)ncc3-c3cccc(C)c3)CC2)cc1 | -4
Cc1oc2c(O)c(O)ccc2c(=O)c1Oc1ccc(F)cc1 | 56*
COc1cccc(C(C2C(=O)Oc3ccc(C)cc3C2=O)C2C(=O)Oc3ccc(C)cc3C2=O)c1 (configuration not stated) | -6
CC[n+]1c(/C=C/c2ccc3c(c2)c2ccccc2n3C)ccc2ccccc21 | 69*
CSC1=N/C(=C\c2ccc(C(=O)O)cc2)C(=O)S1 | 50*
Cc1ccc(/C=N/N2C(=O)CSC2=Nc2c(C)n(C)n(-c3ccccc3)c2=O)cc1 | -5
O=C(/C=C/c1ccc(F)c(F)c1)NCC1CCC2(CCN(Cc3ccccc3F)CC2)O1 (configuration not stated) | 0
O=C1NC(=S)NC(=O)C1=Cc1cc2c(cc1Cl)OCO2 | 3
COc1cc(/C=C2\SC(=S)N(Cc3ccccc3)C2=O)ccc1OCC(=O)O | 3
O=C1NC(=S)N(c2ccc(Br)cc2)C(=O)/C1=C/c1cccn1-c1ccccc1 | 1
Cc1nc(N2CCc3ccccc32)nc2c1C(=O)CC(C)(C)C2 | 0
CC(=O)N=C1C(=O)c2ccccc2C(=O)C1N1CCN(c2ccc(F)cc2)CC1 (configuration not stated) | 14
CSc1cccc(NC(=O)CN2CCOCC2)c1 | 7
CN(Cc1cccnc1)C(Cc1ccccc1)C1CCN(C(=O)C23CC4CC(CC(C4)C2)C3)CC1 (configuration not stated) | -4
COc1cc(CNc2ccc(N3CCCC3)cc2)cc(Cl)c1OC | -8
Cc1ccc(CSc2nnc3c(n2)OC(c2ccc(-c4ccccc4Cl)o2)Nc2ccccc2-3)cc1 (configuration not stated) | -2
CCOC(=O)C1=C(C)N=c2s/c(=C/c3cc(I)c(OC)c(OC)c3)c(=O)n2C1c1ccc(N(C)C)cc1 (configuration not stated) | 8
COc1ccc(-c2nc(CN3CCN(C)C(=O)[C@@H]3C)c(C)o2)cc1C | 0
Cc1ccc(NC(=O)Cn2nc(-c3ccccc3)nc2-c2ccccc2)c(Br)c1 | -3
O=C1NN(c2ccc(Cl)cc2)C(=O)/C1=C/c1ccc(O)cc1O | -4
NC(=O)c1ccc(NC(=O)Nc2cccc(Cl)c2)cc1 | -2
Cc1noc(C)c1Sc1nc2ccccc2[nH]1 | -11
CCN(CC1CCCO1)C1CCN(c2cccc(NC(=O)c3ccccc3OC)c2)CC1 (configuration not stated) | -1
SMILES | ROC1-CUL1 inh
O=C(O)c1sccc1-c1ccsc1C(=O)O | -1
O=C(CSc1nc(-c2ccc(F)cc2)nc2c1Cc1ccccc1O2)Nc1cccc(C(=O)O)c1 | 25*
Nc1nc(-c2cccc(Br)c2)cs1 | 5
CC1(C)Oc2ccccc2C(=O)C1Br (configuration not stated) | 10
O=C(N=Nc1c(O)[nH]c2c(Br)cc(Br)cc12)c1cccs1 | -5
Cc1ccc(-c2nc3c(c(SCC(=O)Nc4cccc(C(=O)O)c4)n2)Cc2cccc(C)c2O3)cc1 | 31*
OCC#Cc1csc(CN2C[C@H](O)[C@@H](N3CCOCC3)C2)c1 | 3
COc1cccc(CN2CCCC3(CCN(C(=O)c4cccnc4C)C3)C2)c1 (configuration not stated) | -10
Cc1ccccc1-c1nn2nc(COc3cccc4c3OC(C)(C)C4)nc2s1 | 7
CCOc1cc(C2c3ccc(O)cc3OC(=N)C2C(=O)OC)ccc1OCc1ccc2ccccc2c1 (configuration not stated) | -6
Cc1ccc(N2C(=O)/C(=C\c3ccc(-c4ccc(Br)cc4[N+](=O)[O-])o3)C(=O)N(c3ccccc3)C2=S)cc1C | 56*
CCOc1cc(/C=C2\C(=O)NN(c3ccc(C)c(Cl)c3)C2=O)c(Br)c(Br)c1O | 100*
Oc1ccc(-c2cnc3ccccc3n2)cc1O | 84*
COc1ccc(C(=O)N=C(Cc2ccc3c(c2)OCO3)C(=O)Nc2ccc3ccccc3c2)cc1 | 1
Cc1cccc(N2NC(=O)/C(=C/c3ccc(-c4ccc(Cl)c(C(=O)O)c4)o3)C2=O)c1 | 3
Cc1ccc(NS(=O)(=O)c2ccc(NC(=O)c3ccc(Cl)cc3Cl)cc2)c(C)c1 | 5
COc1cc(C)c(CC2=NC(=S)N(c3ccc(Cl)cc3)C2=O)cc1C(C)C | 8
Nc1c(C(=O)Nc2ccccc2C(=O)O)sc2nc3c(cc12)CCCCCC3 | 9
COc1cc(CC2=NC(=S)N(C)C2=O)c(Br)cc1OCc1ccc(Cl)cc1 | 18
CC(=O)Oc1c(/C=C(\C#N)C(N)=O)[nH]c2ccccc12 | 47*
CNCc1cn(C2CCN(C(=O)c3ccc4ncccc4c3)CC2)nn1 | 7
CN(c1ccc(C(=O)Nc2ccc(S(=O)(=O)Nc3cccc(Cl)c3Cl)cc2)cc1)S(=O)(=O)c1ccccc1 | 5
Cc1ccc(N2C(=O)NC(=O)C(C=Nc3ccc(O)c(C(=O)O)c3)C2=O)cc1 (configuration not stated) | 5
COc1ccc(N2CCN(C(=O)c3ccc4c(c3)OCCO4)CC2)cc1 | -2
COc1cc(C(=O)O)ccc1OC(=O)c1ccccc1OC(C)=O | 3
SMILES | ROC1-CUL1 inh
CCOc1cc(/C=C2/SC(=O)N(C(C)C)C2=O)c(Br)cc1OCC(=O)Nc1ccccc1 | 2
Cc1ccc(N2C(=O)/C(=C/c3ccc(-c4ccc(C(=O)O)cc4)o3)C(=O)N(c3ccccc3)C2=S)cc1C | 5
CSC1=N/C(=C\c2ccc(F)cc2)C(=O)S1 | 7
O=C(CN1C(=O)S/C(=C\c2ccc(Cl)cc2)C1=O)Nc1ccc(C(=O)O)cc1 | 5
COc1ccc2c(c1)C=Cc1ccccc1O2 | 8
Cc1c(C(=O)O)ccc2c1N[C@@H](c1ccc(F)cc1)[C@H]1CC=C[C@@H]21 | 76*
O=C(CSc1ccc(Cl)cc1)Nc1ccc(N2CCN(C(=O)c3cccs3)CC2)cc1 | -4
CCN(CC)c1ccc(N(CCO)CCO)cc1C(N)=O | -6
C=C(Cn1ccnc1)c1ccccc1 | -5
CCOc1cc(CNc2ccc(N3CCCC3)cc2)cc(Cl)c1OC | 63*
COc1cc(Cl)c(C(=O)C(C(=Nc2ccccc2)SC)[N+](=O)[O-])cc1OC (configuration not stated) | 1
COCc1c(C(=O)O)nnn1-c1ccc(Cl)cc1 | 3
CCOC(=O)C1CCN(C(=O)C2CCN(S(=O)(=O)c3cc(OC)ccc3OC)CC2)CC1 | 4
COc1cccc(C2OC3(C(=O)c4ccccc4C3=O)C3C(=O)N(c4ccc(Br)cc4)C(=O)C23)c1 (configuration not stated) | -6
CC(=O)CSc1nc2scc(-c3ccc(C)o3)c2c(=O)n1-c1ccccc1 | -5
CC(C)(C)c1ccc(CN2CCN(c3ccnc4cc(Cl)ccc34)CC2)cc1 | 1
COC(=O)[C@H]1O[C@H](c2ccccc2)O[C@H]1c1ccccc1 | 2
CSC1=N/C(=C\c2cc(Br)ccc2OCC(=O)O)C(=O)S1 | 50*
COC(=O)c1nc2n(n1)C(c1cc(OC)ccc1OC)CC(c1ccc(Br)cc1)=N2 (configuration not stated) | 8
c1ccc2c(c1)cc(N1CCCC1)c1ccccc12 | 90*
O=C(CN1C(=O)S/C(=C\c2cc(Cl)cc(Br)c2O)C1=O)Nc1ccccc1F | 26*
O=C(Cn1ncc2cc([N+](=O)[O-])ccc21)Nc1cccc(Cl)c1Cl | -5
